Data: the supplement of paper PMC11634586
Where a name gives a salt, the structure may show the parent alone. Values without a mark were called inactive.

System: NCI-H1688
Assay: inhibition of cell viability relative to untreated control (fraction); higher = stronger growth inhibition, active = 0.5 or more
Conditions: 30 µM; 24 h
In short: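 Viability of NCI-H1688 small cell lung cancer cells was assessed with Cell Counting Kit-8 by absorbance at 450 nm, in triplicate, after a 24 h exposure to a natural compound library (TargetMol) at 30 µM at 37°C and 5% CO2. The cells had been seeded at 3 × 10^3 cells/well in 96-well plates 24 h before treatment. Inhibition of cell viability is reported as a fraction, derived from viability normalised against untreated cells.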

| SMILES | inhibition of cell viability |
| --- | --- |
| COC(=O)Nc1nc2cc(C(=O)c3cccs3)ccc2[nH]1 [Nocodazole] | 0.75 (active) |
| O=c1c(-c2ccc(O)cc2)coc2cc(O)cc(O)c12 [Genistein] | 0.7 (active) |
| COC(=O)/C=C/c1ccc(O)cc1 [Methyl 4-hydroxycinnamate] | -0.109 |
| O=c1cc(-c2ccc(O)cc2)oc2cc(O)cc(O)c12 [Apigenin] | 0.487 |
| Nc1ncnc2c1ncn2[C@@H]1O[C@H](COP(=O)(O)OP(=O)(O)OP(=O)(O)O)[C@@H](O)[C@H]1O [Adenosine disodium triphosphate] | 0.0565 |
| C=CC1=C(C)c2cc3[nH]c(cc4nc(cc5[nH]c(cc1n2)c(C)c5CCC(=O)O)C(CCC(=O)O)=C4C)c(C)c3C=C [Protoporphyrin IX] | 0.863 (active) |
| CN(C)[C@@H]1C(O)=C(C(N)=O)C(=O)[C@@]2(O)C(O)=C3C(=O)c4c(O)ccc(Cl)c4[C@@](C)(O)[C@H]3C[C@@H]12 [Chlortetracycline hydrochloride] | -0.0618 |
| CC(C)(CO)C(O)C(=O)NCCCO (centres undefined) [Panthenol] | 0.0837 |
| C[C@H]1[C@H](C)CC[C@]2(C(=O)O[C@@H]3O[C@H](CO[C@@H]4O[C@H](CO)[C@@H](O[C@@H]5O[C@@H](C)[C@H](O)[C@@H](O)[C@H]5O)[C@H](O)[C@H]4O)[C@@H](O)[C@H](O)[C@H]3O)CC[C@]3(C)C(=CC[C@@H]4[C@@]5(C)C[C@@H](O)[C@H](O)[C@@](C)(CO)[C@@H]5[C@H](O)C[C@]43C)[C@H]12 [Madecassoside] | 0.808 (active) |
